# Autofluor counter – compound fluorescence in toxin protease inhibitor counterscreen; compound autofluorescence counterscreen, microsphere flow cytometry; active compounds read high; fluorescence intensity (no concentration beside the values); 3.1% of 360,000 active; AID 624483; in the data active = fluorescence intensity above about 16000; inconclusive = no clear call, values can overlap the other calls
# BoNT-F LC inh – inhibitors of Botulinum neurotoxin F light chain protease. Multiplex microsphere protease cleavage assay, flow cytometry. inhibition, % at 10 µM. 0.22% of 360,000 active; in the data active = inhibition above about 35%, passing the limit was not always enough; inconclusive = no clear call, values can overlap the other calls
# Anthrax LF prot – inhibitors of Bacillus anthracis lethal factor protease; P15917; multiplex microsphere protease cleavage assay, LF; inhibition, % at 10 µM; 0.12% of 360,000 active; AID 588501
# BoNT A protease – BoNT A light chain protease inhibition; multiplex microsphere protease substrate cleavage, flow cytometry; inhibition, % at 10 µM; 0.17% of 360,000 active; AID 588499
# MazF activator – activators of E. coli MazEF toxin-antitoxin RNase | 0.32% of 350,000 active | activation, % at 20 µM | FAM/BHQ RNA-DNA oligo cleavage fluorescence, 5 h | P0AE70 | AID 504720; in the data active = activation above about 50%
# Target sequence (P0AE70 whole entry, looked up): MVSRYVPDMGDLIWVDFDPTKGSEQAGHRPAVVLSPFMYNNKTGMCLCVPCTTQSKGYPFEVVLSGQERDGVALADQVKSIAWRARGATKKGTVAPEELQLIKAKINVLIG
# Numbers stand for hits; i = inactive; ? = inconclusive; nt = no result shown; + = active, no number. Shown are actives, neighbours in structure and some others; about 3.7% of the full set was active somewhere. Rule as the data show it, unless noted: active = inhibition above about 30%; inconclusive = no clear call, values can overlap the other calls; inactive = below that.
SMILES,Autofluor counter,BoNT-F LC inh,Anthrax LF prot,BoNT A protease,MazF activator
Cc1ccc(NS(=O)(=O)c2ccc(NC(=O)c3cccs3)cc2)c(C)c1,i,i,i,i,53
CCOc1ccc(Cl)cc1-c1cc(C(=O)Nc2ccc(OC)nc2)[nH]n1,i,i,i,i,nt
COCc1[nH]nc2c1C(c1ccc(OC)c(OC)c1)C(C#N)=C(N)O2 (centres undefined),i,i,i,i,i
CC(O)CNc1cnccn1 (centres undefined),i,i,i,i,i
CC(=O)Nc1cc(-c2ccc(CO)cc2)cn2c(-c3cccc(C(F)(F)F)c3)cnc12,i,i,i,i,nt
CC(C)(C)S(=O)(=O)c1cnc2c(-c3ccc(F)cc3)cnn2c1N,21191,i,i,?,i
O=C(CN1CCOCC1)NCc1ccccc1,i,i,i,i,i
COc1ccc(C(=O)/C=C/c2cn(CN3CCN(C)CC3)c3ccccc23)cc1,23529,i,i,i,i
O=C(CSc1nnc2scc(-c3ccc(Cl)cc3)n12)NCc1ccco1,25480,i,i,i,i
CCOC(=O)N1CCN(C(=O)c2cc3sccc3n2C)CC1,19772,i,i,i,i
Cc1c(C(=O)N2CC[C@@H](N3CCC(O)CC3)[C@H](O)C2)[nH]c2ccc(Cl)cc12,i,i,i,i,i
COc1ccc(NCC(=O)Nc2ccc(C#N)cc2)cc1Cl,22730,i,i,i,i
c1ccc(-c2nn3c(Cn4nnc5ccccc54)nnc3s2)nc1,i,i,i,i,i
O=C(NCc1cccnc1)C(C(=O)c1ccc(F)cc1)n1ccccc1=O (centres undefined),22039,i,i,?,i
Cc1cccc(NC(=S)NCc2cccs2)c1C,i,i,i,i,i
CC(=O)Nc1ccc(S(=O)(=O)N2CCCN(S(=O)(=O)c3ccc(C)cc3)CC2)cc1,27039,i,i,i,i
CCc1nc(N2CCCCC2)c2oc3ccccc3c2n1,23515,i,i,i,i
CCn1ccnc1CN1CCC(n2nccc2NC(=O)c2ccccc2OC)CC1,i,i,i,i,i
CCOC(=O)CSc1nnc(CSc2nc3sc4c(c3c(=O)[nH]2)CCC4)n1C,i,i,i,i,i
O=C(CCCc1ccccn1)c1ccc(-c2ccccc2)cc1,i,i,i,i,i
CCOC(=O)N1CCC(NC(=O)C2CCCN(C(=O)c3cc4sccc4n3C)C2)CC1 (centres undefined),i,i,i,i,i
O=C(NCc1cccs1)c1cc(-c2cccs2)on1,22229,i,i,i,i
CCN1CCc2c(sc(NC(=O)c3ccc4ccccc4c3)c2C(N)=O)C1,i,i,i,i,nt
CCOC(=O)c1cc(-c2ccc(OC)cc2F)nc2c1c(C)nn2CCC#N,25362,i,i,?,i
CCn1nc(C)c(/C=C/C(=O)Nc2ccc(C)cc2C)c1C,i,39,i,i,i
SMILES,Autofluor counter,BoNT-F LC inh,Anthrax LF prot,BoNT A protease,MazF activator
Cc1ccc2nc(N/N=C/c3ccccc3C#N)nc(-c3ccccc3)c2c1,17384,i,i,i,i
COc1cc(-c2ccc3oc(-c4cccc(C)c4)c(C#CC4(O)CCCCC4)c3c2)cc(OC)c1OC,i,i,i,i,i
CCN(CC)C(=O)c1ccc(NC(=O)Cn2nc(C)c3ccccc3c2=O)cc1,22310,i,i,?,i
COc1ccc(S(=O)(=O)N2CCC(C(=O)NCc3ccccc3)CC2)cc1OC,i,i,i,i,i
CN(C)c1ccccc1-c1cc(NC=O)c2ncc(-c3cccc(C(F)(F)F)c3)n2c1,i,i,i,i,nt
O=C(C[n+]1ccc(CCSc2ccc(F)cc2)cc1)c1ccccc1,i,i,i,i,i
CCCCCCCCN1C(=O)C(O)=C(C(C)=O)C1c1ccccn1 (centres undefined),31940,i,i,i,i
CCOC(=O)CSc1nnc2n1C(C)(C)Cc1ccccc1-2,16513,i,i,i,i
CCN(CC)c1nc2ccccc2nc1C(C#N)C(=O)NCCc1ccccc1 (centres undefined),i,i,i,i,+
CC(=O)c1ccc(NC(=O)c2cc(C)nc3ccccc23)cc1,i,?,i,i,i
COc1ccc(C(C)n2c(C)c3c(C)nnc(C)c3c2C)cc1 (centres undefined),16371,i,i,i,i
CCOc1ccc(N2C(=O)CC(N3CCN(c4ccc(Cl)cc4)CC3)C2=O)cc1 (centres undefined),i,i,i,i,i
O=C(Nc1ccc2c(c1)OCCO2)c1c(F)cccc1F,20165,i,i,?,i
S=c1[nH]nc(COc2ccc(Cl)cc2)o1,19965,i,i,?,i
O=C(c1cccs1)N1CCN(CCc2ccccc2)CC1,21277,i,i,i,i
O=C(COc1cccc(Cl)c1)N/N=C\c1cc2ccccc2nc1Cl,i,i,i,i,148
CC(=O)N1C[C@H]2CON(C)[C@H]2C[C@H]1c1cccc(-c2cc(Cl)cc(Cl)c2)c1,i,i,i,i,i
CCOC(=O)c1ccc(NC(=O)C2CCCO2)cc1 (centres undefined),i,i,i,i,i
COc1ccc(C(=O)COC(=O)[C@H](C)Nc2ccc(C(F)(F)F)cc2[N+](=O)[O-])cc1,i,i,i,i,i
CC(C)OC(=O)CSc1nnc2n1C(C)(C)Cc1ccccc1-2,16487,i,i,i,i
CC(=O)Nc1ccc(S(=O)(=O)N2CCC(c3nc4ccc(C)cc4[nH]3)CC2)cc1,24362,i,i,i,i
Cc1ccc(S(=O)(=O)CCC(=O)OCC(=O)N2CC(=O)Nc3ccccc32)cc1,22432,i,i,i,i
Cc1ccc(OCc2cn3cccnc3n2)cc1,i,i,i,i,i
CC1CCCN(S(=O)(=O)c2ccc(NC(=O)CN3CCN(C)CC3)cc2)C1 (centres undefined),16136,i,i,i,i
CN1CCN(S(=O)(=O)c2ccc(NC(=O)C(C)(C)C)cc2)CC1,22681,i,i,?,i
SMILES,Autofluor counter,BoNT-F LC inh,Anthrax LF prot,BoNT A protease,MazF activator
COC(=O)c1c(NC(=O)C2CC=CCC2C(=O)O)sc(C(N)=O)c1C (centres undefined),i,i,i,i,i
CC[C@]12c3[nH]c4ccc(OC)cc4c3CCN1C(=O)C(CC(=O)NCCCOC)C[C@@H]2C(=O)N1CCN(C(=O)C2CC2)CC1 (some centres undefined),i,i,i,i,75
CC1=Nn2c(nnc2-c2ccco2)SC1,22078,i,i,i,i
COc1cc(C2C(C#N)=C(N)Oc3n[nH]c(-c4cccs4)c32)cc(OC)c1O (centres undefined),i,i,i,i,60
O=C(NCC1CCCO1)C(C(=O)c1ccc(F)cc1)n1ccccc1=O (centres undefined),21506,i,i,i,i
COc1ccc(C(C)(NC(C)=O)c2nc(-c3ccncc3)cs2)cc1 (centres undefined),i,i,i,i,nt
Nc1c(S(=O)(=O)c2cccc(Cl)c2)c2nc3ccccc3nc2n1CCN1CCOCC1,16491,i,i,i,i
Cc1ccc2c(c1C)NC(C(=O)O)C1CC=CC21 (centres undefined),i,?,?,?,i

# High-throughput results deposited in PubChem BioAssay by several laboratories.
